Screening data from PubChem.
PfHsp90 set2 = reduces growth (ATP signal) of yeast expressing P. falciparum Hsp90; S. cerevisiae expressing PfHsp90, BacTiter-Glo ATP, 48 h; yeast lacking PDR1 and PDR3 efflux regulators; inhibition, % at 9.4 µM; 310,000 tested, 0.32% active; AID 504621;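 active means every replicate shows inhibition above about 80%, whatever the replicate mean, limit read from the data; inconclusive means mean inhibition reaches the set limit but some replicate falls short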;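 further: 0% = DMSO neutral controls and 100% = 20 µM radicicol positive controls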
EBI2 block = blocks human EBI2 receptor beta-arrestin signaling; 360,000 tested, 0.81% active; inhibition, % at 5 µM; EBI2 beta-arrestin recruitment, luminescence, 7a,25-OHC stimulated; in the data active means inhibition above about 38%;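 further: enzyme fragment complementation signal reports receptor beta-arrestin coupling in cells; 0% = agonist plus DMSO wells and 100% = wells without agonist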
Target sequence (P32249 whole entry, looked up, the tested form may be a part): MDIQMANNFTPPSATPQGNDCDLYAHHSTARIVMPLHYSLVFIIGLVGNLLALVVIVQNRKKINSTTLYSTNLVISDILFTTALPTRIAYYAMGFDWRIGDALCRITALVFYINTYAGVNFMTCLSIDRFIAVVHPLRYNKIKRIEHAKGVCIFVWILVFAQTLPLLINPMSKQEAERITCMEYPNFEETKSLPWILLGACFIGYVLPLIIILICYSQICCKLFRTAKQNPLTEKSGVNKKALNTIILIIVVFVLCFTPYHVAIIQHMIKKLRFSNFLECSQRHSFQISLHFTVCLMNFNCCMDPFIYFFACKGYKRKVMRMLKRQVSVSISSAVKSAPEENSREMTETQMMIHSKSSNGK
TIM10 inh = TIM10 yeast growth inhibition; AID 463195; inhibition, % at 10 µM; S. cerevisiae TIM10 strain growth, BacTiter-Glo luminescence, 24 h; 330,000 tested, 1.4% active;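 active means inhibition of 40% or more at the single tested concentration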;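 further: wild-type TIM10 isogenic control strain grown at permissive 25 °C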
tim23-1 inh = inhibits growth of tim23-1 mutant yeast; inhibition, % at 20 µM; 330,000 tested, 1.3% active; S. cerevisiae tim23-1 growth, BacTiter-Glo luminescence, 24 h;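 active means growth inhibition of the mutant yeast at or above 50%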;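 further: temperature-sensitive mutant grown at 25 °C; plate controls were DMSO-treated mutant yeast for no effect and medium wells lacking yeast for full effect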
tim10-1 inh = growth inhibitors of tim10-1 mutant yeast. inhibition, % at 20 µM. 330,000 tested, 2.2% active. AID 463190. S. cerevisiae tim10-1 ts strain growth, BacTiter-Glo, 24 h;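 active means inhibition of at least 40%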;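 further: mutant grown at 25 °C; 0% = DMSO wells with yeast and 100% = wells holding no yeast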
SKKanGAS inh = blocks kanamycin growth of S. pyogenes SKKanGAS strain | BacTiter-Glo, 6 h | inhibition, % at 7.5 µM | 300,000 tested, 1.3% active;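 active means mean replicate score, as percent of positive control median, at least 50; inconclusive means mean below 50 but one replicate at or above 50; inactive means mean and every replicate below 50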;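 further: strain carries kanamycin resistance gene driven by streptokinase promoter and grows in 40 µg/ml kanamycin; loss of luminescence reflects streptokinase promoter inhibition or plain growth inhibition; 0% = median of DMSO wells and 100% = positive control at its reference dose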
* hit, by the source's call; u = inconclusive; x = not tested or not shown. Hits are enriched below; roughly 4.7% of the tested compounds scored in any of these assays.

SMILES | PfHsp90 set2 | EBI2 block | TIM10 inh | tim23-1 inh | tim10-1 inh | SKKanGAS inh
CCOC(=O)c1c(C)oc2c1c(C(c1cccnc1)N1CCOCC1)c(O)c1ccccc12 (stereo not drawn) | 91* | 5 | 25 | 35 | 18 | 4
COc1cccc(C(=O)/C=C/c2ccc(SC)cc2)c1 | x | 19 | 12 | 31 | 29 | -11
Cc1cc(Cl)ccc1OCc1nc(-c2ccc(O)cc2)n[nH]1 | x | 17 | 3 | -4 | -12 | -4
O=C(N/N=C/c1sc2ccccc2c1O)c1cccc2ccccc12 | 104* | -2 | x | x | x | 91*
CCCc1ccc(Oc2coc3cc(OCC(=O)Nc4ccccc4C)ccc3c2=O)cc1 | -21 | 38 | -13 | -17 | 5 | 2
O=C(CS(=O)CC(=O)N(CC(=O)NC1CCCC1)c1ccc2c(c1)OCCO2)Nc1ccc(F)cc1 (stereo not drawn) | 23 | 2 | 4 | 8 | 12 | -5
CC1CCN(C2CC(=O)N(c3ccc(Br)cc3Br)C2=O)CC1 (stereo not drawn) | 107* | 3 | 29 | 30 | 27 | -8
Nc1nc(CN2CCN(c3cccc(Cl)c3)CC2)nc(N2CCCc3ccccc32)n1 | 17 | 7 | 20 | 46 | 37 | 91*
Cc1cc(O)c(C(C[N+](=O)[O-])c2ccc(Cl)cc2)c(=O)o1 (stereo not drawn) | 10 | -16 | 14 | 18 | 15 | 2
O=C1C=CC(=Nc2ccc(F)cc2)O1 | 119* | -4 | x | x | x | x
CN1CCN(C(=O)c2ccc3c(c2)N(Cc2ccc(F)cc2)C(=O)c2ccccc2S3=O)CC1 (stereo not drawn) | -39 | 0 | -26 | -103 | -30 | 0
COc1ccc(O)c(C2=Nc3ccccc3N=C(c3cccs3)C2)c1 | 7 | -5 | 9 | 25 | 18 | 60*
COc1ccc(CCN2CC(C(=O)NCCc3ccccn3)CCC2=O)cc1 (stereo not drawn) | 14 | 4 | 2 | 1 | -18 | 50*
CCCCn1c(O)c(C(CC)=Nc2ccc3c(c2)CCC3)c(=O)[nH]c1=O | -3 | -11 | 31 | 4 | 12 | 53*
Cc1[nH]n(-c2ccccc2)c(=O)c1/C=N/NC(=O)c1cccc(F)c1 | -35 | 9 | 19 | 10 | -7 | 68*
C=CC[n+]1ccc(/C=C2\C=Cc3cc(C)ccc3N2CC)c2ccccc21 | 44 | 5 | x | x | x | x
CC(C)(C)OC(=O)N/N=C/c1cccn1-c1ccc([N+](=O)[O-])cc1 | 12 | -30 | 17 | 24 | 19 | -2
CC(OC(=O)c1cccc(-n2cnnn2)c1)c1nc2ccccc2c(=O)[nH]1 (stereo not drawn) | -2 | -7 | 3 | 4 | 10 | x
CCN1CCN(Cc2ccc(NC(=O)c3cc(NC(=O)C(=O)c4c[nH]c5ccccc45)cc(OC)c3)cc2C(F)(F)F)CC1 | -10 | -6 | 7 | 4 | 2 | 99*
Cc1nn(C)c(C(=O)Nc2ccn(C34CC5CC(CC(C5)C3)C4)n2)c1[N+](=O)[O-] | -4 | -7 | -8 | 36 | 26 | -17
O=[N+]([O-])c1ccc(-c2cnc(SCc3ccccc3Cl)[nH]2)cc1 | -7 | 28 | 37 | 43 | 31 | 2
O=C1/C(=C\c2cccc(O)c2O)SC(=S)N1Cc1ccccc1 | 108* | 5 | 6 | 39 | -50 | 93*
CC1=CSC2=NC(=O)/C(=C\c3cccn3-c3ccccc3)C(=N)N12 | -69 | 0 | 14 | -8 | 22 | -10
C/C(=N\Nc1nc2ccccc2[nH]1)c1ccc2c(c1)OCO2 | -7 | 6 | -1 | 16 | -48 | 58*
CCCCCCCCC(=O)NNC(=O)c1c(O)c2ccccc2n(CC)c1=O | 6 | -2 | 6 | 32 | -21 | 106*
SMILES | PfHsp90 set2 | EBI2 block | TIM10 inh | tim23-1 inh | tim10-1 inh | SKKanGAS inh
O=C1C=CC(=O)N1c1ccc2c(c1)Cc1cc(F)ccc1-2 | 116* | 6 | x | x | x | x
Cc1ccccc1CNS(=O)(=O)c1ccc2c(c1)OCCO2 | 1 | 1 | 23 | 42 | 32 | 7
COc1ccc(NC(=O)/C(Cl)=C(/Cl)S(=O)(=O)Cc2ccc(C)cc2)cn1 | 61 | 70* | x | x | x | -14
Cc1cccc(N2CCN(C(=O)c3cc4cc(F)ccc4[nH]3)CC2)c1C | -29 | 92* | 20 | 15 | 18 | 40
Oc1c(N=NC(=S)Nc2ccccc2F)c2ccccc2n1Cc1cccc(Cl)c1 | -23 | 0 | 11 | 8 | 20 | 52*
Cn1cnnc1Sc1ccc(/C=C/C(=O)c2ccc(O)cc2)cc1[N+](=O)[O-] | 5 | 1 | 24 | 37 | 25 | -3
COc1cc2cc(C(=O)N3CCN(c4ccccc4OC)CC3)[nH]c2cc1OC | 19 | 6 | 19 | 34 | 36 | -3
O=C(NCc1ccccc1Cl)c1cc(C(=O)C2CC2)c[nH]1 | 23 | -5 | -4 | -2 | -7 | -4
NC(=S)N=Nc1c(O)n(Cc2ccc(Br)cc2)c2ccccc12 | 20 | 17 | -7 | -13 | 7 | 61*
COc1ccc([C@H]2N[C@]3(CCCN(Cc4ccco4)C3=O)[C@H]3C(=O)N(Cc4ccccc4)C(=O)[C@@H]23)cc1 | x | -4 | x | x | x | x
CCOc1ccc(CCN2C(=O)C(=O)N([C@@H](Cc3ccccc3)CN3CCC[C@H]3CN3C(=O)C(=O)NC[C@@H]3Cc3ccccc3)C[C@@H]2Cc2ccc(O)cc2)cc1 | x | -7 | x | x | x | x
CCOC(=O)CC(=O)CSc1nc2c(cc1C#N)CCC2 | -20 | -6 | -12 | 6 | -8 | 2
COc1ccc(-c2nnc(NC(=O)c3ccc(S(=O)(=O)N4CCCc5ccccc54)cc3)o2)cc1 | 17 | -7 | 17 | -1 | 38 | 94*
Cc1cc(/C=C2\SC(=Nc3ccccc3)NC2=O)c(C)n1-c1ccc(S(N)(=O)=O)cc1 | -17 | 13 | 11 | 7 | 21 | 72*
Cc1ccc(C(=O)NCc2ccccn2)cc1NC1=NC2CS(=O)(=O)CC2S1 (stereo not drawn) | -1 | -1 | -1 | 9 | 10 | -2
Clc1cccc(Cl)c1/C=N/Nc1c(Cl)cncc1Cl | 2 | -2 | 36 | -5 | 28 | 30
N#Cc1nc(-c2ccc(OCc3ccccc3Cl)cc2)oc1NCCCn1ccnc1 | x | x | 8 | 35 | 26 | 74*
COc1cc(-c2ccc(NC(=O)NC3CC3)c(OC)c2)ccc1NC(=O)NC1CC1 | x | x | -7 | -16 | -16 | 55*
Cc1cccc(NC(=O)c2nc[nH]c2C(=O)N[C@@H](CC(C)C)C(=O)OC(C)(C)C)c1 | -10 | -34 | 17 | 41 | 24 | 100*
COCCOC(=O)c1c(C)nc(SCC(=O)Nc2ccc(C)cc2)c(C#N)c1-c1ccco1 | 22 | -12 | 9 | 5 | 5 | 67*
CN(C)CC1CCC/C(=C\c2ccc(OC(=O)c3ccc(Cl)cc3)cc2)C1=O (stereo not drawn) | 3 | 10 | x | x | x | x
O=C(NCC(=O)N1CCN(C(c2ccccc2)c2ccccc2)CC1)c1ccccc1Br | x | 1 | x | x | x | x
O=C(CCCSc1ccccc1)Nc1nc(-c2ccccn2)cs1 | -15 | -14 | 18 | 11 | 25 | 105*
CCCn1c(=O)c(C(=O)NNC(=O)c2ccccc2Cl)c(O)c2ccccc21 | 9 | -4 | 16 | 37 | -43 | 86*
COCCCNC(=O)c1c(N)n(/N=C/c2cccnc2)c2nc3ccccc3nc12 | -3 | 14 | 9 | 0 | 30 | 21
